Reference: the supplement of paper PMC4466140

How the values were obtained:
Experiment in all cases: SPOT peptide array binding signal intensity (averaged, normalized) (arbitrary units (background-subtracted, floor 0; scale differs between SH3 domains)); higher = stronger binding of the SH3 domain to the peptide
[1] = molecular target: AgAbp1
Summary of the method: (§1)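 Detection of bound protein relied on anti-GST antibody, an HRP anti-mouse secondary and luminol, with imaging and quantification in Genespotter. The bound protein was GST-fused SH3 domains from four yeast species, incubated at 10 μg/ml overnight at 4°C in TBS-based blocking buffer on cellulose membranes carrying synthetic 15-mer peptides with cysteines replaced by serines. Binding signal is normalized, background-subtracted spot intensity averaged over replicates, in arbitrary units that differ between domains.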

[2] = molecular target: AgBbc1
Summary of the method: as §1

[3] = molecular target: AgBem1-D1
Summary of the method: as §1

[4] = molecular target: AgBzz1-D1
Summary of the method: as §1

[5] = molecular target: AgBzz1-D2
Summary of the method: as §1

[6] = molecular target: AgCyk3
Summary of the method: as §1

[7] = molecular target: AgFus1
Summary of the method: as §1

[8] = molecular target: AgHof1
Summary of the method: as §1

[9] = molecular target: AgHse1
Summary of the method: as §1

[10] = molecular target: AgLsb1
Summary of the method: as §1

[11] = molecular target: AgLsb4
Summary of the method: as §1

[12] = molecular target: AgMyo5
Summary of the method: as §1

[13] = molecular target: AgNbp2
Summary of the method: as §1

[14] = molecular target: AgRvs167
Summary of the method: as §1

[15] = molecular target: AgSho1
Summary of the method: as §1

[16] = molecular target: AgSla1-D1-D2
Summary of the method: as §1

[17] = molecular target: AgSla1-D3
Summary of the method: as §1

[18] = molecular target: CaAbp1-D1
Summary of the method: as §1

[19] = molecular target: CaAbp1-D2
Summary of the method: as §1

[20] = molecular target: CaBbc1
Summary of the method: as §1

[21] = molecular target: CaBem1-D1
Summary of the method: as §1

[22] = molecular target: CaBzz1-D1
Summary of the method: as §1

[23] = molecular target: CaBzz1-D2
Summary of the method: as §1

[24] = molecular target: CaCyk3
Summary of the method: as §1

[25] = molecular target: CaFus1
Summary of the method: as §1

[26] = molecular target: CaHof1
Summary of the method: as §1

[27] = molecular target: CaHse1
Summary of the method: as §1

[28] = molecular target: CaLsb1
Summary of the method: as §1

[29] = molecular target: CaLsb4
Summary of the method: as §1

[30] = molecular target: CaMyo5
Summary of the method: as §1

[31] = molecular target: CaNbp2
Summary of the method: as §1

[32] = molecular target: CaRvs167
Summary of the method: as §1

[33] = molecular target: CaRvs167-3
Summary of the method: as §1

[34] = molecular target: CaSho1
Summary of the method: as §1

[35] = molecular target: CaSla1-D1-D2
Summary of the method: as §1

[36] = molecular target: CaSla1-D3
Summary of the method: as §1

[37] = molecular target: ScAbp1
Summary of the method: as §1

[38] = molecular target: ScBbc1
Summary of the method: as §1

[39] = molecular target: ScBem1-D1
Summary of the method: as §1

[40] = molecular target: ScBzz1-D1
Summary of the method: as §1

[41] = molecular target: ScBzz1-D2
Summary of the method: as §1

[42] = molecular target: ScCyk3
Summary of the method: as §1

[43] = molecular target: ScFus1
Summary of the method: as §1

[44] = molecular target: ScHof1
Summary of the method: as §1

[45] = molecular target: ScHse1
Summary of the method: as §1

[46] = molecular target: ScLsb1
Summary of the method: as §1

[47] = molecular target: ScLsb2
Summary of the method: as §1

[48] = molecular target: ScLsb3
Summary of the method: as §1

[49] = molecular target: ScLsb4
Summary of the method: as §1

[50] = molecular target: ScMyo3
Summary of the method: as §1

[51] = molecular target: ScMyo5
Summary of the method: as §1

[52] = molecular target: ScNbp2
Summary of the method: as §1

[53] = molecular target: ScPex13
Summary of the method: as §1

[54] = molecular target: ScRvs167
Summary of the method: as §1

[55] = molecular target: ScSho1
Summary of the method: as §1

[56] = molecular target: ScSla1-D1-D2
Summary of the method: as §1

[57] = molecular target: ScSla1-D3
Summary of the method: as §1

[58] = molecular target: SpAbp1-D1
Summary of the method: as §1

[59] = molecular target: SpBbc1
Summary of the method: as §1

[60] = molecular target: SpBzz1-D1
Summary of the method: as §1

[61] = molecular target: SpBzz1-D2
Summary of the method: as §1

[62] = molecular target: SpCyk3
Summary of the method: as §1

[63] = molecular target: SpHof1
Summary of the method: as §1

[64] = molecular target: SpHof1-2
Summary of the method: as §1

[65] = molecular target: SpHof1-3
Summary of the method: as §1

[66] = molecular target: SpHse1
Summary of the method: as §1

[67] = molecular target: SpLsb1
Summary of the method: as §1

[68] = molecular target: SpLsb4
Summary of the method: as §1

[69] = molecular target: SpMyo1
Summary of the method: as §1

[70] = molecular target: SpNbp2
Summary of the method: as §1

[71] = molecular target: SpPex13
Summary of the method: as §1

[72] = molecular target: SpRvs167
Summary of the method: as §1

[73] = molecular target: SpSla1-D1-D2
Summary of the method: as §1

[74] = molecular target: SpSla1-D3
Summary of the method: as §1

B1: unnamed (peptide)
chain: QLMKNLPKIPLLNDI
- SPOT peptide array binding signal intensity [1]: ≤ 0
- SPOT peptide array binding signal intensity [2]: 5.5
- SPOT peptide array binding signal intensity [3]: 301
- SPOT peptide array binding signal intensity [4]: 20
- SPOT peptide array binding signal intensity [5]: 36.5
- SPOT peptide array binding signal intensity [6]: ≤ 0
- SPOT peptide array binding signal intensity [7]: 336
- SPOT peptide array binding signal intensity [8]: 113
- SPOT peptide array binding signal intensity [9]: 229
- SPOT peptide array binding signal intensity [10]: 1.75
- SPOT peptide array binding signal intensity [11]: 16.5
- SPOT peptide array binding signal intensity [12]: 2.75
- SPOT peptide array binding signal intensity [13]: 120
- SPOT peptide array binding signal intensity [14]: 1.67
- SPOT peptide array binding signal intensity [15]: 3070
- SPOT peptide array binding signal intensity [16]: ≤ 0
- SPOT peptide array binding signal intensity [17]: 2.75
- SPOT peptide array binding signal intensity [18]: 9.5
- SPOT peptide array binding signal intensity [19]: 46
- SPOT peptide array binding signal intensity [20]: 14.5
- SPOT peptide array binding signal intensity [21]: 187
- SPOT peptide array binding signal intensity [22]: 222
- SPOT peptide array binding signal intensity [23]: 121
- SPOT peptide array binding signal intensity [24]: 4
- SPOT peptide array binding signal intensity [25]: 670
- SPOT peptide array binding signal intensity [26]: 2.75
- SPOT peptide array binding signal intensity [27]: 168
- SPOT peptide array binding signal intensity [28]: 2.5
- SPOT peptide array binding signal intensity [29]: 590
- SPOT peptide array binding signal intensity [30]: 83.8
- SPOT peptide array binding signal intensity [31]: 355
- SPOT peptide array binding signal intensity [32]: 19.5
- SPOT peptide array binding signal intensity [33]: ≤ 0
- SPOT peptide array binding signal intensity [34]: 1860
- SPOT peptide array binding signal intensity [35]: 384
- SPOT peptide array binding signal intensity [36]: 205
- SPOT peptide array binding signal intensity [37]: ≤ 0
- SPOT peptide array binding signal intensity [38]: 3
- SPOT peptide array binding signal intensity [39]: 3
- SPOT peptide array binding signal intensity [40]: 15.5
- SPOT peptide array binding signal intensity [41]: 39.5
- SPOT peptide array binding signal intensity [42]: 5
- SPOT peptide array binding signal intensity [43]: 526
- SPOT peptide array binding signal intensity [44]: 11.2
- SPOT peptide array binding signal intensity [45]: 267
- SPOT peptide array binding signal intensity [46]: 5.75
- SPOT peptide array binding signal intensity [47]: 2
- SPOT peptide array binding signal intensity [48]: 292
- SPOT peptide array binding signal intensity [49]: 67.5
- SPOT peptide array binding signal intensity [50]: 25
- SPOT peptide array binding signal intensity [51]: 2.25
- SPOT peptide array binding signal intensity [52]: 217
- SPOT peptide array binding signal intensity [53]: 580
- SPOT peptide array binding signal intensity [54]: 5
- SPOT peptide array binding signal intensity [55]: 1950
- SPOT peptide array binding signal intensity [56]: 319
- SPOT peptide array binding signal intensity [57]: 538
- SPOT peptide array binding signal intensity [58]: 2.5
- SPOT peptide array binding signal intensity [59]: ≤ 0
- SPOT peptide array binding signal intensity [60]: 250
- SPOT peptide array binding signal intensity [61]: 10.8
- SPOT peptide array binding signal intensity [62]: 4
- SPOT peptide array binding signal intensity [63]: 369
- SPOT peptide array binding signal intensity [64]: 1050
- SPOT peptide array binding signal intensity [65]: 970
- SPOT peptide array binding signal intensity [66]: 206
- SPOT peptide array binding signal intensity [67]: 1
- SPOT peptide array binding signal intensity [68]: 628
- SPOT peptide array binding signal intensity [69]: 106
- SPOT peptide array binding signal intensity [70]: 88
- SPOT peptide array binding signal intensity [71]: 146
- SPOT peptide array binding signal intensity [72]: 22.8
- SPOT peptide array binding signal intensity [73]: 20.5
- SPOT peptide array binding signal intensity [74]: 251
